VDR inh – vitamin D3 receptor (human) inhibition | P11473 | VDR-SRC2-3 peptide fluorescence polarization, 2 h | Potency, µM, for the others: max response, negative = inhibition, actives largely listed as inhibitors | 400,000 compounds, 0.93% hits | AID 504847; further: on the % scale 0 is the no-effect control and ±100 the full control effect
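Reagent solutions, kept cold and dark, are dispensed first; compounds are then pinned in at 23 nl, plates briefly spun, and incubated 2 h at ambient temperature. Inhibition of VDR–SRC2-3 peptide binding is read by fluorescence polarization.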
Sfp PPTase inh – blocks B. subtilis Sfp PPTase activity; Biochemical Sfp PPTase activity, qHTS; Potency, µM, without a hit: largest response in the series, negative = inhibition, usual class: inhibitors; 310,000 compounds, 3.5% hits;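 further: the enzyme is Sfp with the accession as filed and its product quenches rhodamine fluorescence; 0% = enzyme reaction without inhibitor and -100% = no enzyme wells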
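Step 1, compound plus 15 nM Sfp-PPTase, 15 min, room temperature. Step 2, add rhodamine-CoA (5 uM) and BHQ-2-YbbR (12.5 uM). Step 3, read 525/598 nm fluorescence at 0 and 30 min.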
ALOX12 inh – ALOX12 (human) lipoxygenase inhibition. P18054. purified 12hLO, xylenol orange hydroperoxide absorbance. Potency, µM (titrated, usually from 108 µM), without a hit: at the highest dose activity change, negative = inhibition, most hits filed as inhibitors. 580,000 compounds, 1.1% hits; further: on the % scale 0 is the no-effect control and ±100 the full control effect
Target sequence (P18054 whole entry, looked up): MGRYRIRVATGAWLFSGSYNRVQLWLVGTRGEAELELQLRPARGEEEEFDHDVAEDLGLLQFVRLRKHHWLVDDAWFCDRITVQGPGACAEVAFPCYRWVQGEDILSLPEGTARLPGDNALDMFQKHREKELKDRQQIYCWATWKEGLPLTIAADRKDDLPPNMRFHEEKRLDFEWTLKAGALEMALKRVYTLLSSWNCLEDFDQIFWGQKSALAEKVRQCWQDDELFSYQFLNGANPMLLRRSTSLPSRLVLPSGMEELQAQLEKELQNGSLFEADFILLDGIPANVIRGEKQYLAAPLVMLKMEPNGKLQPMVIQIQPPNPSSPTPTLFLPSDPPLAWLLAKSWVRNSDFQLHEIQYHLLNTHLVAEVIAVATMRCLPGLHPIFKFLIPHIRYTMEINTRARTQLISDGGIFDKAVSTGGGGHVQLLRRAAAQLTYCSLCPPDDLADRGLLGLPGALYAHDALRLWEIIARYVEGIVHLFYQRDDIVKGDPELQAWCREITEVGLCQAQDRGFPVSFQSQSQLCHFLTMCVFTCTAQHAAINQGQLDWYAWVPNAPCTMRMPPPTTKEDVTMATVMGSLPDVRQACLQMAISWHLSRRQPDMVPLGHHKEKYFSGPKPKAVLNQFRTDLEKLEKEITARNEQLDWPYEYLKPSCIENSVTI
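Purified human 12hLO (150 nM final) in 25 mM Hepes, 0.01% Triton X-100, pH 7.0 was preincubated 15 min at room temperature with compound. Then 40 uM arachidonic acid was added, 30 min. Hydroperoxide was read by Fe-XO absorbance ratio 573/405 nm.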
Glioma ERSR ind – induces the endoplasmic reticulum stress response in human glioma cells | U87-MG GRP78 promoter luciferase reporter, 16 h | Potency, µM, for inactives: top-dose activation, hits mostly activators | AID 602332 | 420,000 compounds, 0.02% hits; further: series mostly up to about 76 µM; % of control where 0% means no effect; nearly all actives have a fitted effect of over 35% in size
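ERSR induction read as luciferase luminescence (Bright-Glo, 10 min at room temperature) in stably transfected human U87-MG glioma cells exposed to compounds for 16 h, using GRP78 as sensor.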
G9a block – inhibitors of human histone lysine methyltransferase G9a. Potency, µM (titrated, usually from 102 µM), inactives show at the highest dose activity, negative = inhibition, hits mostly inhibitors. 350,000 compounds, 8.8% hits. G9a H3K9 monomethylation, AlphaScreen, 2 h. Q96KQ7. AID 504332; further: on the % scale 0 is the no-effect control and ±100 the full control effect; nearly all actives have a fitted effect of over 75% in size
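Compounds were preincubated with 20 nM G9a for 15 min, after which biotinylated H3K9 peptide (500 nM) and SAM (20 uM) started a 2 h room-temperature reaction. Monomethylated product was quantified by antibody-based AlphaScreen chemiluminescence.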
Active calls of the source: *; ? = inconclusive; nt = no result shown; ! = not confirmed by another sample; [ ] = remark or other dose. Shown is part of a subset that was picked to be rich in hits. The call rests on the fitted dose curve; in most records, active means well fitted curve in the direction sought with a large enough effect; inconclusive means small, poorly fitted or top-dose-only effect, or another doubt; inactive means no such curve, though single readings can be large; an effect the other way counts as inactive or inconclusive. Potency means the concentration at half of the fitted maximal effect.

SMILES	VDR inh	Sfp PPTase inh	ALOX12 inh	Glioma ERSR ind	G9a block
CCC(=O)N1CCc2cc(Br)cc(S(=O)(=O)NCc3ccco3)c21	12%	-6%	nt	-4%	45µM*
O=C(NCc1ccccc1Cl)c1cccc(C(F)(F)F)c1	-9%	-3%	2%	2%	45µM*
O=C(CN1CCN(c2ccccn2)CC1)Nc1cccc(Br)c1	3%	-9%	-30%	-2%	45µM*
COCCn1c(-c2ccc(OCc3ccccc3)c(OC)c2)nc2c1c(=O)[nH]c(=O)n2CC(C)C	nt	nt	-2%	nt	nt
CC(C)Oc1ccc2c(=O)c(Oc3ccccc3)coc2c1	nt	nt	0%	nt	nt
CCOC(=O)C1=C(C)OC2(O)c3ccccc3C(=O)C12O (stereo not drawn)	5µM*	-11%	10%	0%	?
CCOC(=O)c1c(C)[nH]c(C2=NNC(=Nc3ccccc3OC)SC2)c1C	?	79µM*	-7%	-3%	?
O=C(NCc1nc2ccccc2[nH]1)c1cccc(Cl)c1	-4%	nt	16%	-2%	5%[59 µM]
CCCN(CC(=O)Nc1ccccc1C)C(=O)c1ccc(N2CCCCC2)c([N+](=O)[O-])c1	-13%	nt	-26%	-2%	50µM*
O=[N+]([O-])c1cccnc1N1CCC(c2cc(-c3ccc(Cl)cc3Cl)n[nH]2)CC1	-3%	9%	?	-4%	?
COCC(C)NCc1ccccc1C (stereo not drawn)	5%	9%	?	-3%	?
CC(NCc1ccccc1Cl)C(=O)Nc1ccc(S(=O)(=O)N2CCCC2)cc1 (stereo not drawn)	2%	56µM*	?	-4%	14µM*
C/C(=N/NC(=S)Nc1cccc(C)c1)c1cccc([N+](=O)[O-])c1	1%	11%	40µM*	-3%	nt
CCOC(=O)N1CCC(N2CCN(S(=O)(=O)c3ccc4ccccc4c3)CC2)CC1	-1%	?	?	-4%	8.9µM*
CCCCCc1cc(=O)oc2c(C(CCN3CCCCC3)c3ccc(OC)cc3)c(OC)cc(OC)c12 (stereo not drawn)	?	?	?	-5%	2%[59 µM]
Oc1c(C(Nc2ccccn2)c2ccccn2)ccc2cccnc12 (stereo not drawn)	-14%	11%	?	-4%	32µM*
O=C(c1ccccc1F)N1CCN(CC2CC3C=CC2C3)CC1 (stereo not drawn)	-1%	-15%	-26%	-6%	?
O=C(O)c1ccc(CSc2nc(-c3ccc(Cl)cc3)cc(C(F)(F)F)n2)cc1	0%	50µM*	3%	-1%	-29%
COc1ccc(/C=C2\SC(=S)N(CCC(=O)NCCCn3ccnc3)C2=O)cc1	0%	7%	-18%	-7%	56µM*
CC(=O)N1[C@H](Cc2ccccc2)C=C[C@]1(C)C(=O)NCc1ccc(C)o1	-13%	45µM*!	nt	1%	6.3µM*
COc1cc2c(cc1OC)C(c1ccccc1O)N(C1CC(=O)N(c3ccccc3)C1=O)CC2 (stereo not drawn)	-6%	?	0%	-3%	8.9µM*
COc1ccccc1NC(=O)c1ccc2c(c1)C(=O)N(c1ccccc1OC)C2=O	-3%	2%	44%	1%	nt
Cn1ccnc1CN(C1CC1)S(=O)(=O)c1cc(Cl)ccc1Cl	nt	nt	-4%	nt	nt
CCOc1cc(N2CCOCC2)c(OCC)cc1NC(C)C(=O)N1CCC(C)CC1 (stereo not drawn)	?	-2%	35µM*	-3%	40µM*
CC(=O)c1cccc(NC(=O)CSCc2c(Cl)cccc2Cl)c1	nt	nt	-1%	nt	nt
SMILES	VDR inh	Sfp PPTase inh	ALOX12 inh	Glioma ERSR ind	G9a block
CCOC(=O)c1ccc(NC(=O)c2ccccc2[N+](=O)[O-])cc1	?	-4%	-15%	3%	-40%[59 µM]
CCOc1ccccc1NC1(c2ccccc2)C(=O)c2ccccc2C1=O	-1%	nt	-1%	-1%	11µM*
COC(=O)c1[nH]c(C)c(/C(O)=C2\C(=O)C(=O)N(CCN(C)C)C2c2cc(OC)ccc2OC)c1C (stereo not drawn)	11%	-1%	-1%	-3%	50µM*
Fc1ccc2[nH]c3c(NCc4ccco4)ncnc3c2c1	-8%	nt	nt	0%	nt
COc1ccccc1/C=C/C=N/NC(=O)c1ccncc1	7%	-5%	0%	-4%	15%[59 µM]
O=C(O)/C(=C\c1cccc(F)c1)c1ccc(S(=O)(=O)N2CCCCC2)s1	-19%	-28%	-25%	-5%	56µM*
COc1ccc(N2CCN(C(=O)c3ccc(C)cc3)CC2)c([N+](=O)[O-])c1	-22%	-2%	-23%	2%	?
O=C(Nc1ccc2nc3ccccc3nc2c1)c1ccc(Br)cc1	-24%	-10%	4%	-1%	8.9µM*
O=C1/C(=C/c2cccs2)Cc2ccccc21	-9%	7%	8%	9%	-19%
O=C1NCc2ccccc2CC12CCCCN2Cc1ccccc1 (stereo not drawn)	nt	nt	6%[6.33 µM]	nt	nt
N#Cc1ccc(C(=O)NCC2CCN(C(=O)C(=O)c3cccs3)CC2)cc1	nt	nt	-8%	nt	nt
COc1ccc(C)cc1NC(=O)C(NS(=O)(=O)c1cccs1)c1ccccc1 (stereo not drawn)	-15%	nt	-17%	0%	3%[59 µM]
CNC(=O)/C=C1\NC(C)(C)Cc2c1ccc1ccccc21	79µM*	-3%	?	-4%	18%[12.7 µM]
Cc1ccc(NC(=O)CNc2nc(Nc3ccccc3)nc(Nc3ccccc3)n2)cc1C	nt	nt	-3%	nt	nt
N#C/C(=C/c1ccc(Br)o1)C(N)=S	nt	35µM*	nt	nt	32µM*
CCOCCn1c(CN2CCN(C(=O)OCC)CC2)nc2c1c(=O)[nH]c(=O)n2C	nt	nt	-7%	nt	nt
CSCC[C@H](NC(=O)C1CCN(S(=O)(=O)c2ccc(C)cc2)CC1)C(=O)NC1CCS(=O)(=O)C1 (stereo partly drawn)	-8%	1%	6%	-3%	56µM*
CN(CC(=O)Nc1cccc(F)c1)C(=O)c1ccc(N2CCCC2)c([N+](=O)[O-])c1	5%	nt	0%	-1%	50µM*
CC1(C)CC(=O)C(Sc2ccccc2)=C(O)C1	-14%	-12%	9%	-2%	45µM*
CC(C)Cc1ccc(C(C)C(=O)NC(c2ccccc2)c2ccccc2)cc1 (stereo not drawn)	nt	nt	-8%	nt	nt
Cc1ccc(O)c(NC(=S)NC(=O)c2ccc(-c3ccc(Cl)cc3)o2)c1	-18%	nt	?	-16%	nt
CCCC(=O)NC(c1ccc(C(C)C)cc1)c1ccc2cccnc2c1O (stereo not drawn)	-12%	8%	3%	-5%	76%
Cc1cccc(C(C)C)c1NC(=O)/C=C/c1ccc(F)cc1	nt	nt	39%	nt	nt
COc1ccc(-c2c([C@H]3[C@@H]4C=CCC[C@@]4(C)C(=O)N3Cc3ccccc3)ccc3ccccc23)cc1OC	-12%	-5%	-28%	-6%	6%[59 µM]
CC(C)=NO[C@@H](C)c1cn([C@@H]2COC[C@@H]2O)nn1	nt	3%	nt	-4%	nt
COc1cccc2cc(-c3n[nH]c(=S)n3C)oc12	3%	4%	?	-3%	7.1µM*
C=CCn1c(COc2cccc(C)c2C)nnc1SCC(=O)N1CCN(c2ccccc2)CC1	8%	-2%	?	-6%	4µM*
